From PubChem BioAssay AID2551 (National Center for Advancing Translational Sciences (NCATS), 2010) come the findings set out here.

Screen size: about 310,000 compounds; about 17,000 (5.5%) were called active. About 11% were inconclusive and are not listed. Shown is part of a subset that was picked to be rich in actives. A number with no mark means an inactive call. The call rests on the fitted dose curve; in most records, active means well fitted inhibition curve with a large enough effect; inconclusive means small, poorly fitted or top-dose-only effect, or effect the other way; inactive means no such curve, though single readings can be large or run the other way.
On the % scale 0 is the no-effect control and ±100 the full control effect; potency means the concentration at half of the fitted maximal effect.

Chain of Nuclear receptor ROR-gamma (Mus musculus) (P51450 whole entry, looked up, the tested form may be a part): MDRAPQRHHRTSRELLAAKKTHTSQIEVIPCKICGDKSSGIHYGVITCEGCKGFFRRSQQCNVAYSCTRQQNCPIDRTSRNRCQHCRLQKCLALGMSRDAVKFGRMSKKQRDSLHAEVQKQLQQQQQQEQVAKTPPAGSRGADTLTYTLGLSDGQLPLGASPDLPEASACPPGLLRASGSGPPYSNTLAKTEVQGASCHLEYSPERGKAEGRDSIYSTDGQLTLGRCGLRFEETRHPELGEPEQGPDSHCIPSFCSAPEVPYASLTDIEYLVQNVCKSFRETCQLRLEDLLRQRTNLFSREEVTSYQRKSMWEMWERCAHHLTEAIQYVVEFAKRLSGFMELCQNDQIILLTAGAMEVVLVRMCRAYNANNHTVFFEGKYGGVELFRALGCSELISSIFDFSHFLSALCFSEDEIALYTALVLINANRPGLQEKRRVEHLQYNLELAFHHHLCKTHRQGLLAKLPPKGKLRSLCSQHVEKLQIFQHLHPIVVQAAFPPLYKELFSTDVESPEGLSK

This assay concerns the target Nuclear receptor ROR-gamma (Mus musculus) (UniProt P51450). Kind of assay: qHTS for inhibitors of ROR gamma transcriptional activity. Further: nearly all actives have a fitted effect of over 60% in size. As to conditions: Drosophila S2 Gal4-RORgamma UAS-luciferase reporter, 20 h; series mostly up to 53.6 µM; activity change, negative = inhibition: at the top concentration. The method in brief: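 Schneider cells (Drosophila), stable Gal4 DBD–ROR gamma + UAS-luc; 1 hr cmpd preincubation; Cu2+ induction 700 uM final; 20 hr ambient; luminescence.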
A general note: In qHTS, concentration-response curves come from the screen itself.
Take `O=c1oc(/C=C/c2ccccc2)nc2ccccc12`: the “activity change, negative = inhibition” value is 0.954%. Turning to `CCOc1cc(NC(=S)NCCCOC)c(OCC)cc1NC(=O)c1ccco1`, the Potency is 20 µM (active). `Cc1c(C(=O)NC2CCCCC2)oc2ccccc12`: the “activity change, negative = inhibition” value is 31.6%. `OCC(CO)NC1C[C@](O)(CO)[C@@H](O)[C@H](O)[C@H]1O` (stereo partly drawn): the activity change, negative = inhibition was 4.55% [at 10 µM]. For `O=[N+]([O-])c1ccccc1N/N=C1\CCc2ccccc21`, the “activity change, negative = inhibition” value is 22.6%. As for `CCc1ccc(Oc2coc3cc(O)ccc3c2=O)cc1`, the “activity change, negative = inhibition” value is -36.1%. Same read-out and setting: with `O=C(/C=C/c1ccc(Cl)cc1)NCCCn1ccnc1` the figure was -4.51%.

On to `CC(C)c1cc(C(=O)N/N=C/c2ccoc2)c(O)c(C(C)C)c1`, for which the Potency is 5.62 µM (active).

In the case of `O=C(NC(=S)Nc1cc(C(F)(F)F)ccc1N1CCOCC1)c1ccc(-c2cccc(Cl)c2)o1`, the Potency is 10 µM (active). For `CCOC(=O)C1(CCOC)CCN(Cc2ccc(C(=O)OC)cc2)CC1`, the Potency is 7.08 µM (active).

With `CCOC(=O)C1(Cc2ccccc2C)CCCN(S(C)(=O)=O)C1` (stereo not drawn), the “activity change, negative = inhibition” value is -2.12%. Turning to `O=C(Cc1cccs1)N/N=C/c1ccc(OCc2ccccc2)cc1`, the “activity change, negative = inhibition” value is 43.6%. With `COc1ccc(NC(=O)CSc2ccc(-c3ccco3)nn2)c(OC)c1`, the “activity change, negative = inhibition” value was 13%. Same read-out and setting: to `Cc1cc(Cl)ccc1NC(=S)NCCCN1CCCC1=O` belongs -42.8%.

`COCCn1c(C)cc(C(=O)CSc2ncnc3sc4c(c23)CCC4)c1C`: the “activity change, negative = inhibition” value is 2.15%. On to `CCc1ccccc1N1CN(Cc2ccco2)CNC1=S`, for which the Potency is 4.47 µM (active).

`Cc1ccc(NC(=O)CSc2nnc(CNC(=O)c3ccccc3F)o2)cc1Cl`: the “activity change, negative = inhibition” value was 14.9%.

On to `CCOC(=O)C(=O)Nc1nc(-c2ccccc2)c(CC)s1`, for which the “activity change, negative = inhibition” value was -31.4%. Regarding `CC(=O)N(OCc1ccc(OC(C)C)c(Cl)c1)C(C)=O`, the “activity change, negative = inhibition” value is 11%. In the case of `CNS(=O)(=O)c1cccc(C(=O)NC2CCCc3ccccc32)c1` (stereo not drawn), the “activity change, negative = inhibition” value was -15.4%. For `CSc1cccc(NC(=S)N(Cc2ccccc2)Cc2ccccn2)c1`, the Potency is 6.31 µM (active). Take `Cc1cnc(NC(=O)c2ccc(Cl)nc2)s1`: the Potency was 15.8 µM (active). On to `CN(C)S(=O)(=O)c1cccc(NC(=O)Cc2ccsc2)c1`, for which the “activity change, negative = inhibition” value was 16.2%. Still for that read-out and setting: to `Cc1csc(=NC(=O)c2ccccc2)n1CCO` belongs -13.4%. The same measure, in the same setting: to `COc1ccc(N(CC(=O)N2CCOCC2)S(=O)(=O)c2ccccc2)cc1Cl` belongs -7.47%; to `CCOC(=O)CSc1nnc(CNc2nc(-c3ccccc3)cs2)n1C`, 6.34%.

Regarding `O=C(NCCCN1CCOCC1)C1CCCN(S(=O)(=O)N2CCCCC2)C1` (stereo not drawn), the “activity change, negative = inhibition” value is -11%. In the case of `Cc1ccc(S(=O)(=O)N(C)CC(=O)NCCc2c[nH]c3ccccc23)cc1`, the “activity change, negative = inhibition” value was 35.1%. Regarding `CCN(CC(=O)NCCCN1CCOCC1)S(=O)(=O)c1cc(Cl)ccc1Cl`, the “activity change, negative = inhibition” value is -8.84%. The same measure, in the same setting: with `Cc1c2cnn(CC(=O)NCCCN3CC(C)CC(C)C3)c(=O)c2c(C)n1Cc1ccc(Cl)cc1` (stereo not drawn) the figure was -33.5%; with `CCC1(C)Cc2c(sc3nc(SC)nc(N)c23)CO1` (stereo not drawn), 1.66%.

In the case of `O=C(CC(=O)N/N=C\c1ccc(F)cc1)NCCc1ccccc1`, the “activity change, negative = inhibition” value is 24.3%. Still for that read-out and setting: with `CCOC(=O)CNC(=O)CSc1ncccc1-c1nc2ccccc2[nH]1` the figure was 43.9%; with `CCc1ccc(NC(=O)Cn2nnc(C(=O)NCc3ccc4c(c3)OCO4)c2N)cc1`, -14.2%. Regarding `O=C(Cn1cnc2ccccc21)Nc1ccccc1-c1ccccc1`, the “activity change, negative = inhibition” value was 20.3%. Regarding `Clc1ccc(-c2ncc3ccccn23)c(Cl)c1`, the “activity change, negative = inhibition” value is -10.1%. Turning to `Cc1ccc(N(NC(=O)C(C)(C)O)C(=O)c2ccccc2)cc1C`, the “activity change, negative = inhibition” value is -4.04%. Regarding `O=C(NCc1nnc(SCC(=O)N2CCCCCC2)o1)c1ccc(F)cc1`, the “activity change, negative = inhibition” value was -17.1%. Take `Cc1ccc(NC(=S)Nc2ccc(F)cc2)cc1`: the Potency was 11.2 µM (active). On the same count and under the same terms, with `Cc1cccc2sc(N(CCCN(C)C)C(=O)CCS(=O)(=O)c3ccccc3)nc12` the figure was 10 µM (active).

`COc1ccc2[nH]c(C(=O)N3CCN(C)CC3)c(C)c2c1`: the “activity change, negative = inhibition” value is 11.6%. As to `CC1=NN(C(=O)Cc2ccc(C)cc2)C(O)(c2cccnc2)C1` (stereo not drawn), the Potency is 8.91 µM (active).

Turning to `O=C(Nc1nc(-c2ccc(-c3ccccc3)cc2)cs1)c1cnccn1`, the Potency was 1.12 µM (active).

For the molecule `O=C(CN1CCN(c2ccc(F)cc2)CC1)Nc1ccccc1`, the “activity change, negative = inhibition” value was -3.12%. With `COc1ccc2[nH]c3c(C)c4cc[n+](C)cc4c(C)c3c2c1`, the “activity change, negative = inhibition” value was -25%.

`COc1ccc2nc(Nc3nc(-c4cc5ccccc5oc4=O)cs3)sc2c1`: the Potency is 7.08 µM (active). Consider `Cc1ccc(OCC(=O)NCCCNC(=O)c2cccnc2)cc1C`, for which the “activity change, negative = inhibition” value is -1.54%. As to `CCCNC(=O)CCc1c(C)nc2c(c(C)nn2-c2ccccc2)c1C`, the “activity change, negative = inhibition” value was 2.6%. On the same count and under the same terms, with `Cc1nc(-c2ccccc2)sc1-c1nnc(C2CC2)o1` the figure was -19.7%. Take `CCOc1cccc(-c2nn3c(-c4ccccn4)nnc3s2)c1`: the activity change, negative = inhibition was -2.44% [at 10 µM].

Consider `O=C(Nc1nc(-c2cccnc2)cs1)c1ccccc1F`, for which the “activity change, negative = inhibition” value is 10.5%.

Turning to `CCCn1c(CCNc2nc(-c3ccc(OC)cc3)cs2)nc2ccccc21`, the Potency is 11.2 µM (active). For the molecule `CN(C(=O)CC1C(=O)NCCN1Cc1ccc2ccccc2c1)C1CCOCC1` (stereo not drawn), the “activity change, negative = inhibition” value is -9.24%.
